Mito fusion yeast: mitochondrial division inhibition or fusion activation | Potency, µM (series often up to 46.1 µM), for the others: at the top dose growth rescue (activation), most hits filed as activators | S. cerevisiae fusion-defective mutant growth rescue, CellTiterGlo 48 h | 320,000 tested, 0.23% active; further: potency means the concentration at half of the fitted maximal effect; % of control where 0% means no effect; nearly all actives have a fitted effect of over 45% in size
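Growth-rescue viability read-out: after 48 h at the non-permissive 37C in glycerol/ethanol YPEG, yeast mitochondrial fusion mutants are measured by CellTiterGlo luminescence; compounds (23 nl pinned per well) restoring growth score as division inhibitors or fusion activators.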
MBNL1-CUG inh: inhibitors of human MBNL1 binding to CUG repeat RNA; 280,000 tested, 0.036% active; TR-FRET MBNL1-His/biotin-(CUG)12 binding, 665/545 ratio; AID 2675; Q9NR56; Potency, µM (highest dose often 57.5 µM), without a hit: top-dose activity change, negative = inhibition, usual class: inhibitors; active means well fitted inhibition curve with a large enough effect in the signal ratio, with a control signal flat, not every such curve was filed as active; inconclusive means small, poorly fitted or top-dose-only effect, or effect the other way, or a change in a side signal; inactive means no such curve, though single readings can be large or run the other way; the % refers to the signal ratio; further: potency means the concentration at half of the fitted maximal effect; on the % scale 0 is the no-effect control and ±100 the full control effect
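Compound titration spanned 92 nM–58 uM against the MBNL1-His/biotin-(CUG)12 complex. After 60 min at room temperature with 5 nM streptavidin-XL665 and 0.055 ng/ul terbium anti-His, ratiometric 665/545 nm emission (Ex 340 nm) normalized to controls.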
GRP78 ERSR act: induces the endoplasmic reticulum stress response in human glioma cells; U87-MG GRP78 promoter luciferase reporter, 16 h; Potency, µM, inactives show top-dose activation, usual class: activators; 420,000 tested, 0.02% active; further: potency means the concentration at half of the fitted maximal effect; series mostly up to about 76 µM; % of control where 0% means no effect; nearly all actives have a fitted effect of over 35% in size
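Stably transfected U87-MG human glioma cells carrying a GRP78-based luminescent sensor were seeded at 1000 cells/well, pin-dosed with compounds and incubated 16 h. Luciferase reagent was then added, and end-point luminescence was read after 10 min at room temperature.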
ClpP mod: qHTS Assay for Activators of ClpP; ATP-dependent Clp protease proteolytic subunit (Bacillus subtilis (strain 168)), P80244; purified B. subtilis ClpP, FRET peptide cleavage, 20 min; Potency, µM (series often up to 57.5 µM), inactives show at the highest dose activity change, negative = active; 340,000 tested, 1.9% active; AID 651965, 2013; active means well fitted falling curve with a large enough effect; inconclusive means small, poorly fitted or top-dose-only effect; inactive means no such curve, though single readings can be large or run the other way; further: potency means the concentration at half of the fitted maximal effect; the source files actives as falling curves though it sought activators and does not explain the sign; nearly all actives have a fitted effect of over 65% in size
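FRET quenching reversal measured ClpP activation: 10 microg/mL B. subtilis ClpP at pH 8 with the FRET-FV decapeptide, read at 430 nm after 320 nm excitation. The 20-min minus 0-min signal was scaled between DMSO/no-enzyme wells and ADEP (5.8 microM final).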
AT treatment: potential ataxia-telangiectasia treatments restoring KAP-1 phosphorylation | F2112 A-T fibroblasts, KAP-1 phosphorylation AlphaLISA; neocarzinostatin DNA damage 30 min before lysis | AID 485349 | Potency, µM (series often up to 57.5 µM), inactives show top-dose activation, most hits filed as activators | 320,000 tested, 0.19% active; further: potency means the concentration at half of the fitted maximal effect; % of control where 0% means no effect; nearly all actives have a fitted effect of over 45% in size
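ATM-like activity read as KAP-1 phosphorylation via AlphaLISA donor/acceptor antibody pairs after lysis and 6 hr at 25C. Cells were ATM-null patient fibroblasts (F2112, hTERT), dosed 60 min, then exposed to the DSB inducer NCS for 30 min.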
TCR activator: activates T cell receptor signaling. primary human leukocytes, anti-CD3, IL-2 HTRF, 48 h. Potency, µM (highest dose often 9.22 µM), without a hit: top-dose activation of IL-2 secretion, actives largely listed as activators. 330,000 tested, under 10 active. AID 504894; further: % of control where 0% means no effect
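Primary human leukocytes were stimulated with a-CD3 beads plus compounds for 48 hr without co-stimulation; secreted IL-2 was quantified by HTRF using a-IL-2-K (europium cryptate) and a-IL-2-d2, excited at 320nm with acceptor emission read at 665nm.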
* marks the source's active call; other numbers are inactive results; ? = inconclusive; . = no result given; [ ] = dose if it differs, or a comment. Rows were chosen to be rich in hits. Some 1.8% of all compounds tested hit in one or more screens of this group. Unless noted, the call rests on the fitted dose curve; in most records, active means well fitted curve in the direction sought with a large enough effect; inconclusive means small, poorly fitted or top-dose-only effect, or another doubt; inactive means no such curve, though single readings can be large; an effect the other way counts as inactive or inconclusive.

SMILES	Mito fusion yeast	MBNL1-CUG inh	GRP78 ERSR act	ClpP mod	AT treatment	TCR activator
COc1cc2cc(CN(CCc3ccccc3C)C(=S)NCCCN(C)C)c(=O)[nH]c2cc1OC	-5.5%	-4.8%	-3.5%	14.1µM*	-0.1%	-1.0%[46.1 µM]
CC(=O)NC(c1ccco1)c1cc(Br)c2cccnc2c1O (stereo unspecified)	?	.	.	.	-5.4%	.
Cc1oc(-c2ccccc2NS(C)(=O)=O)nc1CN(C)Cc1ccc(Cl)cc1	.	.	-5.7%	.	.	.
NS(=O)(=O)c1ccc(NC(=O)COC(=O)C2(c3ccccc3F)CCCC2)cc1	-3.2%	?	-2.2%	25.1µM*	7.0%	5.4%[46.1 µM]
C(=C\c1ccnc2ccccc12)/c1cc2c3c(c1)CCCN3CCC2	.	.	1.5%	-0.4%	.	.
C#CCN(C1CCCC1)S(=O)(=O)C=C	.	.	-0.3%	-0.7%	.	.
COC(=O)c1c(OCc2cccnc2)cc(=O)n2c1CCN(C(=O)c1ccc(OC)c(F)c1)CC2	.	.	-1.9%	.	.	.
CCN(CC)C(=O)CN1C(=O)/C(=C/c2ccccc2)SC1=S	-6.1%	?	-2.3%	-0.6%	5.7%	0.5%
CC(C)(C)c1ccc(OCCC(=O)NCCc2ccc(S(N)(=O)=O)cc2)cc1	-1.8%	-2.6%	-3.1%	-1.1%	-3.6%	-5.6%
CO[C@H]1[C@H](NC(=O)c2ccsc2)c2ccccc2C12CCN(Cc1cc3ccccc3o1)CC2	.	.	-3.4%	.	.	.
CCOC(=O)c1sc2nc(N3CCOCC3)c3c(c2c1N)CCC3	16.0%	?	-4.6%	97.1%	29.9%	.
CCOC(=O)c1cc2c(ccn2-c2ccc(F)cc2)n1CC(=O)N1CCN(C(=O)c2ccco2)CC1	4.1%	18.8%	-6.3%	31.6µM*	1.9%	-1.2%
Cc1nn(CCCC(=O)Nc2cc(Oc3ccccc3)cc([N+](=O)[O-])c2)c(C)c1[N+](=O)[O-]	13.6%	9.6%	-2.4%	25.1µM*	3.4%	-0.9%[46.1 µM]
O=S(=O)(O)OCC1OC(OC2(COS(=O)(=O)O)OC(COS(=O)(=O)O)C(OS(=O)(=O)O)C2OS(=O)(=O)O)C(OS(=O)(=O)O)C(OS(=O)(=O)O)C1OS(=O)(=O)O (stereo unspecified)	.	.	-3.9%	.	.	.
O=P(O)(O)C(O)(Cc1cnc2ccccn12)P(=O)(O)O	.	.	-3.6%	.	.	.
CCCCCCCCCCCCC/C=C/C(O)C(COP(=O)(O)OCCN)NC(=O)CCCCCCCCCCCCCCCCC (stereo unspecified)	.	.	3.9%	.	.	.
O=C(c1cnccn1)N1CCC2(CCCN(C(c3ccccc3)c3ccccc3)C2)CC1	.	.	44.7µM*	.	.	.
CCOC(=O)c1n[nH]n2c1nc(=S)c1ccccc12	14.1µM*	32.6%	3.1%	.	-6.5%	0.6%
CCCCC(=O)NC(Nc1cc(C)ccn1)(C(=O)OCC)C(F)(F)F (stereo unspecified)	-20.7%	6.3%	-2.0%	25.1µM*	4.4%	-1.7%
Cc1cccc(C)c1Nc1c(-c2ccsc2)nc2cccc(C)n12	.	.	-5.1%	35.5µM*	.	.
O=C1NC(c2cccs2)Nc2ccccc21 (stereo unspecified)	-2.3%	4.1%	-2.6%	?	1.1%	-5.9%
CS(=O)(=O)c1ccccc1NC(=O)COc1ccccc1C(=O)Nc1ccccc1	.	.	.	-3.5%	.	.
CCC(C)(C)NC(=O)C1CCN(c2nc(C)cc(C)n2)CC1	-1.4%	4.6%	-4.1%	14.1µM*	-11.9%	-6.3%
CC(=O)OCON[N+]([O-])=NC1CCCCC1	.	.	-3.4%	.	.	.
O=C(CSCc1ccc(Cl)c(Cl)c1)Nc1c[nH]c(=O)[nH]c1=O	-1.3%	-1.9%	-4.2%	12.6µM*	11.7%	0.1%[46.1 µM]
SMILES	Mito fusion yeast	MBNL1-CUG inh	GRP78 ERSR act	ClpP mod	AT treatment	TCR activator
C=CCOc1c(CNc2cccc(C(=O)O)c2)cccc1OCC	6.8%	6.5%	7.8%	31.6µM*	-3.6%	2.8%
CC1(C)Cc2c(C#N)c(SCCC#N)nc(N3CCOCC3)c2CS1	12.2%	-9.5%	2.0%	-2.8%	1.0%	5.8%
CCOc1cc2[nH]c(=S)n(CCCC(=O)NCc3ccco3)c(=O)c2cc1OCC	2.0%	-2.1%	-3.0%	-4.6%	-1.4%	-7.4%
O=C(Nc1ccc(-c2nc3ncccc3o2)cc1)c1ccco1	14.0%	6.7%	2.5%	28.2µM*	-0.5%	.
CCn1c2c(c(=O)n3ncc(C(=O)Nc4cc(Cl)ccc4OC)c13)CN(Cc1ccc(OC)cc1)CC2	.	.	-4.1%	31.6µM*	.	.
CCOc1ccccc1-c1nc2c(C(C)(C)C)nn(C)c2c(=O)[nH]1	3.3%	7.9%	.	.	4.9%	.
COc1cc(=O)n2c(c1C(=O)N(C)Cc1nonc1C)CCN(Cc1cccc3ccccc13)CC2	.	.	-4.6%	.	.	.
COc1ccc(-c2nc3cnc(N4CCOCC4)nc3n(Cc3cccs3)c2=O)cc1	.	.	-3.8%	.	.	.
CCCCCCCCCCCCCCCCOC[C@H](COP(=O)([O-])OCC[N+](C)(C)C)OC(=O)CCCCCCCC(=O)O	.	.	-7.3%	.	.	.
Cc1cc(SCC(=O)NC2(C#N)CCCCC2)nc2c(C)cccc12	17.0%	.	-4.3%	31.6µM*	19.8%	-7.5%
COc1ccc(C)cc1NC(=O)CN1CCCN(S(=O)(=O)c2ccc(Br)cc2)CC1	14.1µM*	-5.0%	-4.0%	0.3%	4.3%	1.6%
COc1ccc2sc(-c3ccc(N(C)C)cc3)c(C#Cc3cncn3C)c2c1	.	.	-3.5%	4.0%	31.6µM*	-0.8%
O=C(c1cnc(N2CCN(c3ncccn3)CC2)c2ccccc12)N1CCN(c2ncccn2)CC1	6.0%	-1.1%	-13.9%	-6.9%	-2.7%	3.2%
Cc1cccc(NS(=O)(=O)c2ccc(C3CCCCC3)cc2)c1	-16.0%	2.2%	-15.4%	1.6%	25.5%	-8.1%

Screening results: PubChem BioAssay, National Center for Advancing Translational Sciences (NCATS)
